Results from article PMC7862700, “An all-to-all approach to the identification of sequence-specific readers for epigenetic DNA modifications on cytosine”.

Legend:
Experiment in all cases: DAPPL (digital affinity profiling via proximity ligation, sequencing); 10 mM Tris-HCl pH 7.5, 50 mM NaCl, 1 mM DTT, 4% glycerol, room temperature, 30 min; GST-TFs on glutathione beads, 16-mer random dsDNA library, 0.1% formaldehyde crosslink after washing; high values mean tight binding
FEV = target: T1, FEV (Homo sapiens, UniProt Q99581 1-238); conditions: protein: recombinant; tags: N-terminal GST; dsDNA, one strand shown
T1 sequence: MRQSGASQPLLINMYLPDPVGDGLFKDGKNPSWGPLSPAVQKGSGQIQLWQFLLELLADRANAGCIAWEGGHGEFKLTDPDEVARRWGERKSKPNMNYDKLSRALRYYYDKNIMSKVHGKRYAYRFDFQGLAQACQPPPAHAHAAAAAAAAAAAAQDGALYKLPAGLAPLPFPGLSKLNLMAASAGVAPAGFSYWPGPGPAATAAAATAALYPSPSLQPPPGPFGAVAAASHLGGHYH
Method in brief: (§1)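 In yeast, human transcription factors were expressed with a GST fusion, then pulled down on glutathione beads and given DNA barcodes. Pooled with a tag-only sample, they were exposed to 200 nmole of a 16-mer random double-stranded DNA library (Tris/NaCl/DTT/glycerol buffer, room temperature, 30 min), washed, crosslinked with 0.1% formaldehyde, proximity-ligated using BsaI/T4 ligase for 1 h at 37 °C, PCR-amplified and read on an Illumina NextSeq500. Each hexamer's frequency of reads for a factor, divided by the matching frequency for the tag-only sample, gives the binding signal.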

ETV5 = ETV5 (Homo sapiens, UniProt P41161 1-510); conditions: protein: recombinant; tags: N-terminal GST; dsDNA, one strand shown
Method in brief: as §1

HSF1 = HSF1 (Homo sapiens, UniProt Q00613 1-529); conditions: protein: recombinant; tags: N-terminal GST; chain copies: 3; dsDNA, one strand shown
Method in brief: as §1

SPIC = target: T2, SPIC (Homo sapiens, UniProt Q8N5J4 1-248); conditions: protein: recombinant; tags: N-terminal GST; dsDNA, one strand shown
T2 sequence: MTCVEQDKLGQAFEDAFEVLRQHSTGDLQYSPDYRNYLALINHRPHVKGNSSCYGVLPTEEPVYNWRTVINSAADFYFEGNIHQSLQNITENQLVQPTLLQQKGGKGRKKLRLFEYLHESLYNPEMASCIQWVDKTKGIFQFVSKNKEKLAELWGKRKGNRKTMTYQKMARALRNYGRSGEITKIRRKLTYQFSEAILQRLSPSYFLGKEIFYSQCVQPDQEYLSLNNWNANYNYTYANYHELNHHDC
Method in brief: as §1

ELF4 = ELF4 (Homo sapiens, UniProt Q99607 1-663); conditions: protein: recombinant; tags: N-terminal GST; dsDNA, one strand shown
Method in brief: as §1

ELK4 = target: T3, ELK4 (Homo sapiens, UniProt P28324-2 1-405); conditions: protein: recombinant; tags: N-terminal GST; dsDNA, one strand shown
T3 sequence: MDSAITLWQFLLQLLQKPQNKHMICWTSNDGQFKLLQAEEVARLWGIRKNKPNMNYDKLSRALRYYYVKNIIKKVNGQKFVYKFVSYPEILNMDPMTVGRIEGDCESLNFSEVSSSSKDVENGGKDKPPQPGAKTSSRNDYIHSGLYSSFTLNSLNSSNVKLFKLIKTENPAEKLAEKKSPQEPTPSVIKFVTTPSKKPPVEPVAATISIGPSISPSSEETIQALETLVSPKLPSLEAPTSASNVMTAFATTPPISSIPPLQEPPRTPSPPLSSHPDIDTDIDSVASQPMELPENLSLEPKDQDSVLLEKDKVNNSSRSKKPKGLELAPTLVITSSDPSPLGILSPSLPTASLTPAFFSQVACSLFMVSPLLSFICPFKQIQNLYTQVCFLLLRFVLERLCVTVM
Method in brief: as §1

ETV2 = target: T4, ETV2 (Homo sapiens, UniProt O00321 1-342); conditions: protein: recombinant; tags: N-terminal GST; dsDNA, one strand shown
T4 sequence: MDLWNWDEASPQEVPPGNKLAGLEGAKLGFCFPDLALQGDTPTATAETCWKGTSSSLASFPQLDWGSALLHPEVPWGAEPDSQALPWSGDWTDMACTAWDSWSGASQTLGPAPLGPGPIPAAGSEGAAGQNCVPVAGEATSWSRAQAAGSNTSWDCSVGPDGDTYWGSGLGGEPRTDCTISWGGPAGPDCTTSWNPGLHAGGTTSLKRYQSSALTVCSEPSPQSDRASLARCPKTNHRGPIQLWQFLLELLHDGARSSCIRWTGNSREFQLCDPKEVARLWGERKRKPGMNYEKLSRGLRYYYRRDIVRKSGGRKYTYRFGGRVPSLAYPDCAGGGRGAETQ
Method in brief: as §1

ELF3 = target: T5, ELF3 (Homo sapiens, UniProt P78545 1-371); conditions: protein: recombinant; tags: N-terminal GST; dsDNA, one strand shown
T5 sequence: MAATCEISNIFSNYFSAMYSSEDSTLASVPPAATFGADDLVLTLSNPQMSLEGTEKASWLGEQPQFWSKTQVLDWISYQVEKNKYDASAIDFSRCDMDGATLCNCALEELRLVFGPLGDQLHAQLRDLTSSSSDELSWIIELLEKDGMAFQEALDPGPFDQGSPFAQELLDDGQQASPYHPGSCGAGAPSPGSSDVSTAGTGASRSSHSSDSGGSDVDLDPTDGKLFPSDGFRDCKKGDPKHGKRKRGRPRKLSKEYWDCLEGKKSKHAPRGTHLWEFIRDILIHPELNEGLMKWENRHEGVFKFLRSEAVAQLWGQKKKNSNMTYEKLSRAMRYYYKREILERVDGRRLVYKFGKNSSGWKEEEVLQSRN
Method in brief: as §1

CRX = CRX (Homo sapiens, UniProt O43186 1-299); conditions: protein: recombinant; tags: N-terminal GST; dsDNA, one strand shown
Method in brief: as §1

ETV1 = ETV1 (Homo sapiens, UniProt P50549 1-477); conditions: protein: recombinant; tags: N-terminal GST; dsDNA, one strand shown
Method in brief: as §1

ERF = target: T6, ERF (Homo sapiens, UniProt P50548 1-548); conditions: protein: recombinant; tags: N-terminal GST; dsDNA, one strand shown
T6 sequence: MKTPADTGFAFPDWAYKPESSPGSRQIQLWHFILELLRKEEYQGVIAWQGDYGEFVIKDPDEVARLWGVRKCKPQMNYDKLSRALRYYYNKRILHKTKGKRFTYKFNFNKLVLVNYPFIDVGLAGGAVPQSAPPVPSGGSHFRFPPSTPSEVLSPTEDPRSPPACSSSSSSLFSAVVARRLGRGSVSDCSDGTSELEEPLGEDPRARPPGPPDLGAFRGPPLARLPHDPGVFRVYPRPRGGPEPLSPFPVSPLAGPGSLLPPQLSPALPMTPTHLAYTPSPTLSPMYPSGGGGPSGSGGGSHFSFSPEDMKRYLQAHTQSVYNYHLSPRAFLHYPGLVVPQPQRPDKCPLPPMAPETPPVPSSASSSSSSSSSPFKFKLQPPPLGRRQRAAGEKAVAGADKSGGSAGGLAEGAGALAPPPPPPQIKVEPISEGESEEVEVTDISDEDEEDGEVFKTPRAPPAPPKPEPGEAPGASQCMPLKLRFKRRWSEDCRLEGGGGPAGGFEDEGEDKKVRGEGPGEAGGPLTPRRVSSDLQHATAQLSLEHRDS
Method in brief: as §1

ETV3L = target: T7, ETV3L (Homo sapiens, UniProt Q6ZN32 1-361); conditions: protein: recombinant; tags: N-terminal GST; dsDNA, one strand shown
T7 sequence: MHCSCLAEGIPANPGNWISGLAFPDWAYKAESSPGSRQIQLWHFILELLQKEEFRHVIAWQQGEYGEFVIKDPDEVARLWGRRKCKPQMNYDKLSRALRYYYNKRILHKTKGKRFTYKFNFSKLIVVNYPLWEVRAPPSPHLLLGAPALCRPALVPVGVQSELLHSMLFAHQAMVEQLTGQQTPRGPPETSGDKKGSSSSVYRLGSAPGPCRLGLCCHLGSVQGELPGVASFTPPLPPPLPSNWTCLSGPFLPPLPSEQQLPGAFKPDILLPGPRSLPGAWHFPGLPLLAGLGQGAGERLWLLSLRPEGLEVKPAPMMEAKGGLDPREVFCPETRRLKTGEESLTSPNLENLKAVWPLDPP
Method in brief: as §1

ETS2 = target: T8, ETS2 (Homo sapiens, UniProt P15036 1-469); conditions: protein: recombinant; tags: N-terminal GST; dsDNA, one strand shown
T8 sequence: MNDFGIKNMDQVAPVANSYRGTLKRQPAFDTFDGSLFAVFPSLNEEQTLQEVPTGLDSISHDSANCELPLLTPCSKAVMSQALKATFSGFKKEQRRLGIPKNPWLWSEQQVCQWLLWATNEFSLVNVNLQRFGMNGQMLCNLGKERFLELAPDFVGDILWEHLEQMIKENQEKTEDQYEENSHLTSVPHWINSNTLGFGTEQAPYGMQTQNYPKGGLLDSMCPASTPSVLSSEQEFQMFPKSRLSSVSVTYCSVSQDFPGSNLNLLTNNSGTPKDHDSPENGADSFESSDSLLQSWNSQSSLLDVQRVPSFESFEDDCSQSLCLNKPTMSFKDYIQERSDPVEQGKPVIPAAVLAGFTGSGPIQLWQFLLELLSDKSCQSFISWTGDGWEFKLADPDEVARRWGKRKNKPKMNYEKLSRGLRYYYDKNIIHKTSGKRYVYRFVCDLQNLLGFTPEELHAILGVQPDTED
Method in brief: as §1

SPDEF = target: T9, SPDEF (Homo sapiens, UniProt O95238 1-335); conditions: protein: recombinant; tags: N-terminal GST; dsDNA, one strand shown
T9 sequence: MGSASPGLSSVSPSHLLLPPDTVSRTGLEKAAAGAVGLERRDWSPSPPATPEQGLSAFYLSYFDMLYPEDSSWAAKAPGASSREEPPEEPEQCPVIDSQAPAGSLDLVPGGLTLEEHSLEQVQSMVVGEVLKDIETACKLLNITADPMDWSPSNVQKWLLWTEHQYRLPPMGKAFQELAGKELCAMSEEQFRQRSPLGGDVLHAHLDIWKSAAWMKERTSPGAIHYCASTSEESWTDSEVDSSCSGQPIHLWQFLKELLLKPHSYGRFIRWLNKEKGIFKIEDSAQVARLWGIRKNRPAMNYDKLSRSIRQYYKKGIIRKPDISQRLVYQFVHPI
Method in brief: as §1

ETV7 = target: T10, ETV7 (Homo sapiens, UniProt Q9Y603 1-341); conditions: protein: recombinant; tags: N-terminal GST; dsDNA, one strand shown
T10 sequence: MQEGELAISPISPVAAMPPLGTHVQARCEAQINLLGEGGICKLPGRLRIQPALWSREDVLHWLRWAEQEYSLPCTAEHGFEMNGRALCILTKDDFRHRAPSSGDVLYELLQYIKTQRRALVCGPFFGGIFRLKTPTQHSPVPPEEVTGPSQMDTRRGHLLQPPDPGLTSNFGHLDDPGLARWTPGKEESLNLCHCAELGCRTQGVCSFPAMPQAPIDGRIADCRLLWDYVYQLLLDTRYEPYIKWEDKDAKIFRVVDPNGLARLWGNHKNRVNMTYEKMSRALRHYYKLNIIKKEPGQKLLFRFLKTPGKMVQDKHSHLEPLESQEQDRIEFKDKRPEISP
Method in brief: as §1

ELF5 = target: T11, ELF5 (Homo sapiens, UniProt Q9UKW6-2 1-255); conditions: protein: recombinant; tags: N-terminal GST; dsDNA, one strand shown
T11 sequence: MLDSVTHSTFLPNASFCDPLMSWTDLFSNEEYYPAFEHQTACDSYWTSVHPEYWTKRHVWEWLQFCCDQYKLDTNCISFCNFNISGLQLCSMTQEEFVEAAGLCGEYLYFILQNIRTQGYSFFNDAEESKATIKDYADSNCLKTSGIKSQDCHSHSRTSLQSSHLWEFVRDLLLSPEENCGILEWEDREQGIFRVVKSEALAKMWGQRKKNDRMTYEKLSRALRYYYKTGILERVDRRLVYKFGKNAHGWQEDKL
Method in brief: as §1

ETV3 = target: T12, ETV3 (Homo sapiens, UniProt P41162-2 1-143); conditions: protein: recombinant; tags: N-terminal GST; dsDNA, one strand shown
T12 sequence: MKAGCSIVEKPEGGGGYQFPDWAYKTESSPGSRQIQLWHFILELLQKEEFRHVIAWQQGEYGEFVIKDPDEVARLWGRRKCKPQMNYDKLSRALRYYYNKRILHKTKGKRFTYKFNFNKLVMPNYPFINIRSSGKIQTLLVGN
Method in brief: as §1

ETV6 = ETV6 (Homo sapiens, UniProt P41212 1-452); conditions: protein: recombinant; tags: N-terminal GST; dsDNA, one strand shown
Method in brief: as §1

Sequence of CRX (O43186 whole entry): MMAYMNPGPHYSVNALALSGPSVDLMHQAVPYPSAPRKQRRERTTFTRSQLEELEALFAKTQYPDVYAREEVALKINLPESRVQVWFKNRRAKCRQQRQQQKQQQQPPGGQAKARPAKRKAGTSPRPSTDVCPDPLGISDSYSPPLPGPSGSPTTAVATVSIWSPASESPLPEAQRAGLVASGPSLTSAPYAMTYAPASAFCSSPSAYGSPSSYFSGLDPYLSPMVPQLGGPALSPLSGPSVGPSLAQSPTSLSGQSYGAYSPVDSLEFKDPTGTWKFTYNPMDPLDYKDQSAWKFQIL
Sequence of ETV6 (P41212 whole entry): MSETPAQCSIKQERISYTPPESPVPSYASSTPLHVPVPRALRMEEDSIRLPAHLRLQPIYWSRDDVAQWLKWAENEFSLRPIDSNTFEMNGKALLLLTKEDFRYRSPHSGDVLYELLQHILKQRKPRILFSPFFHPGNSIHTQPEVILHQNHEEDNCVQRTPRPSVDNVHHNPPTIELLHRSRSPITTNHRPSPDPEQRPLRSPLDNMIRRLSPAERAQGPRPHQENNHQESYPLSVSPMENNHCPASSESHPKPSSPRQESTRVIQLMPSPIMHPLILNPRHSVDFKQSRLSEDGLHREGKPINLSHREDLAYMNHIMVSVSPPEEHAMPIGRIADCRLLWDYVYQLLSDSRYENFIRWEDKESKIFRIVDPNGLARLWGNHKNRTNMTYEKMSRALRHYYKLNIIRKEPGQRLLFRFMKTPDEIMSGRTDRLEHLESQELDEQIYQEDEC
Sequence of ETV5 (P41161 whole entry): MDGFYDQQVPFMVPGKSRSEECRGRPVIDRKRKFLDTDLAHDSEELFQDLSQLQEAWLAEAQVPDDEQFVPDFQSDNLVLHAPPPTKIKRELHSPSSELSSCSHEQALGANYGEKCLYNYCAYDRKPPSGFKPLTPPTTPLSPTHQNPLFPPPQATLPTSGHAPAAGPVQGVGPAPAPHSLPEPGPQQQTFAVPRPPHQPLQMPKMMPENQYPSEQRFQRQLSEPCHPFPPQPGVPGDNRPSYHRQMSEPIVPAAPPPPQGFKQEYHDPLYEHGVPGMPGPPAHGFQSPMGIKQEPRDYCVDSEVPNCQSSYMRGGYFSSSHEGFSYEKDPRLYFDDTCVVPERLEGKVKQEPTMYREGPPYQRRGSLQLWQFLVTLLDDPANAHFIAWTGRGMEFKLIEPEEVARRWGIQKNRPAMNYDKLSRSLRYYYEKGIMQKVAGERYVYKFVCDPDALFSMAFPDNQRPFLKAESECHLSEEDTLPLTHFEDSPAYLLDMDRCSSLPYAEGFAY
Sequence of ELF4 (Q99607 whole entry): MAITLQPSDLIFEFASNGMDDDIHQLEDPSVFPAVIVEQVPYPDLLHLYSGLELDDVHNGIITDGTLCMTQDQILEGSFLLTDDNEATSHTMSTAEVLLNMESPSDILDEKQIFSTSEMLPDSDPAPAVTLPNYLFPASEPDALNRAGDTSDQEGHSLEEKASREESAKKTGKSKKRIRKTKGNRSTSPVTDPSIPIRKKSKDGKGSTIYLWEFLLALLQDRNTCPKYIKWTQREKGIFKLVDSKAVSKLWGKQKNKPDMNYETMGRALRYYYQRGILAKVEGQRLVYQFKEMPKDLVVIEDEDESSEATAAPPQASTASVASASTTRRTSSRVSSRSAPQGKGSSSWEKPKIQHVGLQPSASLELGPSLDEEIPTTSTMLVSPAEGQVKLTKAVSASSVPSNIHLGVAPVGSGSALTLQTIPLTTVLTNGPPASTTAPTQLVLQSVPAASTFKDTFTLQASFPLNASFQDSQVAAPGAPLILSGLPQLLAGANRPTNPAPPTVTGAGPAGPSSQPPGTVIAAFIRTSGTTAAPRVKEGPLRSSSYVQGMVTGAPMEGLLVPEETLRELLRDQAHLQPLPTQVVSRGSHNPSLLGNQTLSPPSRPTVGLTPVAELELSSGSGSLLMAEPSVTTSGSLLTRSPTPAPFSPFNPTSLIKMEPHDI
Sequence of ETV1 (P50549 whole entry): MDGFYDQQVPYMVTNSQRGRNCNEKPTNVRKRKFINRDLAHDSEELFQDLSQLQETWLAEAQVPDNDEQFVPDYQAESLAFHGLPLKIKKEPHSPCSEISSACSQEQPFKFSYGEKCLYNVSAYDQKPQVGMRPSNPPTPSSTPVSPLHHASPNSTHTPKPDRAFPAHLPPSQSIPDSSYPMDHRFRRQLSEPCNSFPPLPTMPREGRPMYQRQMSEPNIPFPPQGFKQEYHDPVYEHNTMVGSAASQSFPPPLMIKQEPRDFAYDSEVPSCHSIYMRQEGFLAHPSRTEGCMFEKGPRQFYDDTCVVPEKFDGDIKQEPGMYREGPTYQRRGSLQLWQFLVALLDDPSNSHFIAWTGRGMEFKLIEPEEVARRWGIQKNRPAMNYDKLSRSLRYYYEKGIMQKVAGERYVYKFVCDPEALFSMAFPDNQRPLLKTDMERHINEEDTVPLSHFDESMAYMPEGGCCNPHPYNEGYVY
Sequence of HSF1 (Q00613 whole entry): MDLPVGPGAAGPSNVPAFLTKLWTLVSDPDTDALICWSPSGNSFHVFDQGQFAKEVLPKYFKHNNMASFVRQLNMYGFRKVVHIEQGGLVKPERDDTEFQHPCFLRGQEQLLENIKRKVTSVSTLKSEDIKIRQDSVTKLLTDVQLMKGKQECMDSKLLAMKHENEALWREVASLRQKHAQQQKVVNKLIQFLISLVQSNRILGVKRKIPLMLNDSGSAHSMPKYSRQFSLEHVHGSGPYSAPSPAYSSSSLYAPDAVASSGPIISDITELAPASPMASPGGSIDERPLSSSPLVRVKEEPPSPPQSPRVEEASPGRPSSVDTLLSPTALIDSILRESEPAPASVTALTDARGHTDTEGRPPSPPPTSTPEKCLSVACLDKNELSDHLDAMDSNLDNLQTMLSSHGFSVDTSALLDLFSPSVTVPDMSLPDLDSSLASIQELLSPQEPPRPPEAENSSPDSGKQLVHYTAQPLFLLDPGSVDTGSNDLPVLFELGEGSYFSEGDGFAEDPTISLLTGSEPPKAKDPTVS

Sequence: GATCTT
- binding signal (FEV): 1.14 fold enrichment (6-mer frequency, TF over GST control)
- binding signal (ETV5): 1.21 fold enrichment (6-mer frequency, TF over GST control)
- binding signal (HSF1): 1.62 fold enrichment (6-mer frequency, TF over GST control)
- binding signal (SPIC): 1.42 fold enrichment (6-mer frequency, TF over GST control)
- binding signal (ELF4): 1.26 fold enrichment (6-mer frequency, TF over GST control)
- binding signal (ELK4): 1.23 fold enrichment (6-mer frequency, TF over GST control)
- binding signal (ETV2): 1.18 fold enrichment (6-mer frequency, TF over GST control)
- binding signal (ELF3): 1.43 fold enrichment (6-mer frequency, TF over GST control)
- binding signal (CRX): 1.71 fold enrichment (6-mer frequency, TF over GST control)
- binding signal (ETV1): 1.25 fold enrichment (6-mer frequency, TF over GST control)
- binding signal (ERF): 1.15 fold enrichment (6-mer frequency, TF over GST control)
- binding signal (ETV3L): 1.15 fold enrichment (6-mer frequency, TF over GST control)
- binding signal (ETS2): 1.15 fold enrichment (6-mer frequency, TF over GST control)
- binding signal (SPDEF): 1.42 fold enrichment (6-mer frequency, TF over GST control)
- binding signal (ETV7): 1.28 fold enrichment (6-mer frequency, TF over GST control)
- binding signal (ELF5): 1.29 fold enrichment (6-mer frequency, TF over GST control)
- binding signal (ETV3): 1.24 fold enrichment (6-mer frequency, TF over GST control)
- binding signal (ETV6): 1.14 fold enrichment (6-mer frequency, TF over GST control)
